Where a name gives a salt, the structure may show the parent alone.
Assays:
Details in all cases: 20 µM
[1] = test system: Salmonella enterica typhimurium; assay: growth AUC normalised to DMSO control (fraction of control); higher = less growth inhibition, active = hit call of the paper
How it was run: (§1)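 Pathogens were passaged twice under anaerobic conditions, then inoculated into pre-reduced mGAM plates at a starting OD578 of 0.01, with compound at 20 μM and 1% DMSO, and sealed with breathable membranes. For Haemophilus parainfluenzae, the medium was supplemented with hemin and NAD. OD578 was read every hour for 24 h in three biological replicates. Growth-curve AUC was calculated by the trapezoidal rule up to the exponential-to-stationary transition and normalised to DMSO controls on the same plate.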

Shigella flexneri = assay: as above
How it was run: as §1

Vibrio cholerae = assay: as above
How it was run: as §1

[2] = test system: Yersinia pseudotuberculosis; assay: as above
How it was run: as §1

P. vulgatus RND KO = assay: growth AUC normalised to DMSO control (median) (fraction of control); higher = less growth inhibition, active = hit call of the paper
How it was run: (§2)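 Strains were passaged twice overnight without oxygen, then grown in mGAM in 96-well plates with each approved-drug library compound at 20 μM and 1% DMSO, starting at OD578 0.01. OD578 was read hourly for 24 h inside an anaerobic incubator. Curves were truncated at entry into stationary phase, and the trapezoidal-rule area under the curve was normalised to same-plate vehicle wells. The value is the median across three biological replicates.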

P. vulgatus WT = assay: as above
How it was run: as §2

[3] = test system: S. enterica typhimurium WT; assay: as above
How it was run: as §2

[4] = test system: S. enterica typhimurium tolC KO; assay: as above
How it was run: as §2

Measured: growth AUC normalised to DMSO control
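Throughout, for growth AUC normalised to DMSO control (median): active when median AUC fell below 0.1.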

CC(C)Cn1cnc2c(N)nc3ccccc3c21 [Imiquimod]
inactive: [1] 1.02 | Shigella flexneri 1.05 | Vibrio cholerae 1.06 | [2] 1.01 | P. vulgatus RND KO 0.986 | P. vulgatus WT 0.951 | [3] 0.997 | [4] 0.994

CN1CCN(C2=Nc3cc(Cl)ccc3Nc3ccccc32)CC1 [Clozapine]
inactive: [1] 1.02 | Shigella flexneri 1.05 | Vibrio cholerae 0.969 | [2] 1 | P. vulgatus RND KO 1.01 | P. vulgatus WT 1.02 | [3] 1 | [4] 0.977

CCOC(=O)C1=C[C@]2(CC)CCCN3CCc4c(n1c1ccccc41)[C@@H]32 [Vinpocetine]
inactive: [1] 0.974 | Shigella flexneri 1.03 | Vibrio cholerae 0.904 | [2] 1.01 | P. vulgatus RND KO 1 | P. vulgatus WT 0.988 | [3] 1 | [4] 0.972

CCOC(=O)c1ccc(N)cc1 [Benzocaine]
inactive: [1] 1.02 | Shigella flexneri 1.03 | Vibrio cholerae 1.07 | [2] 1.03 | P. vulgatus RND KO 1.04 | P. vulgatus WT 1.07 | [3] 1.01 | [4] 1.01

COc1ccccc1OCCNCC(O)COc1cccc2[nH]c3ccccc3c12 (stereo unspecified) [Carvedilol]
inactive: [1] 1.02 | Shigella flexneri 1 | Vibrio cholerae 0.994 | [2] 0.997 | P. vulgatus RND KO 0.995 | P. vulgatus WT 0.989 | [3] 0.994 | [4] 0.944

O=C1NCN(c2ccccc2)C12CCN(CCCC(c1ccc(F)cc1)c1ccc(F)cc1)CC2 [Fluspirilene]
inactive: [1] 1.04 | Shigella flexneri 1.01 | Vibrio cholerae 1.04 | [2] 1.01 | P. vulgatus RND KO 1 | P. vulgatus WT 1.01 | [3] 1.02 | [4] 0.988

CCC(=O)OCC(=O)[C@@]1(OC(=O)CC)[C@H](C)C[C@H]2[C@H]3[C@H]([C@@H](O)C[C@@]21C)[C@@]1(C)C=CC(=O)C=C1C[C@H]3Cl [Alclometasone dipropionate]
inactive: [1] 1 | Shigella flexneri 0.974 | Vibrio cholerae 0.999 | [2] 1.01 | P. vulgatus RND KO 1.03 | P. vulgatus WT 1.04 | [3] 1 | [4] 1

Cc1ccccc1C(OCCN(C)C)c1ccccc1 (stereo unspecified) [Orphenadrine hydrochloride]
inactive: [1] 1 | Shigella flexneri 1.02 | Vibrio cholerae 1.02 | [2] 0.992 | P. vulgatus RND KO 1.01 | P. vulgatus WT 0.992 | [3] 0.983 | [4] 0.958

CC(=O)NC[C@H]1CN(c2ccc(N3CCOCC3)c(F)c2)C(=O)O1 [Linezolid]
inactive: [2] 0.916 | [3] 0.918 | [4] 0.223
active: [1] 0.885 | Shigella flexneri 0.806 | Vibrio cholerae 0.0187 | P. vulgatus RND KO 0.00951 | P. vulgatus WT 0.011

CC(=O)S[C@@H]1CC2=CC(=O)CC[C@]2(C)[C@H]2CC[C@@]3(C)[C@@H](CC[C@@]34CCC(=O)O4)[C@H]12 [Spironolactone]
inactive: [1] 0.983 | Shigella flexneri 0.981 | Vibrio cholerae 0.954 | [2] 1.02 | P. vulgatus RND KO 1.02 | P. vulgatus WT 1.02 | [3] 0.998 | [4] 0.981

Cc1cccc(Nc2ccccc2C(=O)O)c1C [Mefenamic acid]
inactive: [1] 1 | Shigella flexneri 1.01 | Vibrio cholerae 0.926 | [2] 1 | P. vulgatus RND KO 0.958 | P. vulgatus WT 0.979 | [3] 0.985 | [4] 1.01

COc1ccccc1OCC(O)CN1CCN(CC(=O)Nc2c(C)cccc2C)CC1 (stereo unspecified) [Ranolazine]
inactive: [1] 1 | Shigella flexneri 1 | Vibrio cholerae 1.01 | [2] 1.01 | P. vulgatus RND KO 0.994 | P. vulgatus WT 1 | [3] 0.998 | [4] 0.998

CC(C)NCC(O)COc1cccc2[nH]ccc12 (stereo unspecified) [Pindolol]
inactive: [1] 1.01 | Shigella flexneri 1.04 | Vibrio cholerae 1.03 | [2] 0.978 | P. vulgatus RND KO 1.05 | P. vulgatus WT 1.08 | [3] 1 | [4] 1.01

CN1CCC[C@@H]1CCO[C@](C)(c1ccccc1)c1ccc(Cl)cc1 [Clemastine fumarate]
inactive: [1] 0.999 | Shigella flexneri 0.969 | Vibrio cholerae 0.926 | [2] 1.02 | P. vulgatus RND KO 0.944 | P. vulgatus WT 0.947 | [3] 0.998 | [4] 0.925

C/C(=C(\CCOP(=O)(O)O)SC(=O)c1ccccc1)N(C=O)Cc1cnc(C)nc1N [Benfotiamine]
inactive: [1] 0.997 | Shigella flexneri 0.982 | Vibrio cholerae 0.996 | [2] 0.988 | P. vulgatus RND KO 1.02 | P. vulgatus WT 1.03 | [3] 1.01 | [4] 0.999

CC[C@H](C)C(=O)O[C@H]1C[C@@H](C)C=C2C=C[C@H](C)[C@H](CC[C@@H]3C[C@@H](O)CC(=O)O3)[C@H]21 [Lovastatin]
inactive: [1] 0.999 | Shigella flexneri 0.997 | Vibrio cholerae 0.995 | [2] 0.999 | P. vulgatus RND KO 0.958 | P. vulgatus WT 0.928 | [3] 0.99 | [4] 0.967

Nc1nc(=O)c2c([nH]1)NC[C@@H](CNc1ccc(C(=O)N[C@@H](CCC(=O)O)C(=O)O)cc1)N2C=O [Folinic acid calcium salt]
inactive: [1] 1 | Shigella flexneri 0.999 | Vibrio cholerae 1.01 | [2] 1 | P. vulgatus RND KO 1.01 | P. vulgatus WT 1.04 | [3] 1 | [4] 1

CN[C@@H]1[C@H](O)[C@H](NC)[C@H]2O[C@@]3(O)C(=O)C[C@@H](C)O[C@H]3O[C@@H]2[C@H]1O [Spectinomycin dihydrochloride]
inactive: Shigella flexneri 1.01 | Vibrio cholerae 1.02 | P. vulgatus RND KO 1.01 | P. vulgatus WT 1 | [3] 0.961 | [4] 0.871
active: [1] 0.896 | [2] 0.933

COc1ccc(-c2cc(=O)c3c(O)cc(O[C@@H]4O[C@H](CO[C@@H]5O[C@@H](C)[C@H](O)[C@@H](O)[C@H]5O)[C@@H](O)[C@H](O)[C@H]4O)cc3o2)cc1O [Diosmin]
inactive: [1] 0.988 | Shigella flexneri 0.96 | Vibrio cholerae 0.971 | [2] 0.975 | P. vulgatus RND KO 0.997 | P. vulgatus WT 0.991 | [3] 1 | [4] 0.996

CCCN(CCC)CCc1cccc2c1CC(=O)N2 [Ropinirole hydrochloride]
inactive: [1] 0.997 | Shigella flexneri 1.02 | Vibrio cholerae 0.976 | [2] 0.985 | P. vulgatus RND KO 1.03 | P. vulgatus WT 1.04 | [3] 1 | [4] 0.988

Cc1cc(C(=O)NNCc2ccccc2)no1 [Isocarboxazid]
inactive: [1] 0.994 | Shigella flexneri 1.02 | Vibrio cholerae 1.03 | [2] 0.996 | P. vulgatus RND KO 1.05 | P. vulgatus WT 1.05 | [3] 0.998 | [4] 0.993

Cc1cc(-c2ccccc2)nnc1NCCN1CCOCC1 [Minaprine dihydrochloride]
inactive: [1] 0.997 | Shigella flexneri 1.01 | Vibrio cholerae 1.02 | [2] 1 | P. vulgatus RND KO 1 | P. vulgatus WT 0.998 | [3] 1 | [4] 0.998

COC(=O)Nc1nc2cc(C(=O)c3cccs3)ccc2[nH]1 [Nocodazole]
inactive: [1] 1.01 | Shigella flexneri 1.02 | Vibrio cholerae 0.979 | [2] 1 | P. vulgatus RND KO 1.01 | P. vulgatus WT 1.02 | [3] 1.01 | [4] 0.975

Cc1ccc(S(=O)(=O)NC(=O)NN2CCCCCC2)cc1 [Tolazamide]
inactive: [1] 1.02 | Shigella flexneri 1.04 | Vibrio cholerae 1.03 | [2] 0.997 | P. vulgatus RND KO 1.01 | P. vulgatus WT 1.02 | [3] 1.01 | [4] 0.999

COc1ccc(Cl)cc1C(=O)NCCc1ccc(S(=O)(=O)NC(=O)NC2CCCCC2)cc1 [Glibenclamide]
inactive: [1] 0.984 | Shigella flexneri 1.02 | Vibrio cholerae 1.03 | [2] 1.01 | P. vulgatus RND KO 0.953 | P. vulgatus WT 0.956 | [3] 1.01 | [4] 1

CC(C)C(=O)Nc1ccc([N+](=O)[O-])c(C(F)(F)F)c1 [Flutamide]
inactive: [1] 1.01 | Shigella flexneri 1.04 | Vibrio cholerae 1.01 | [2] 0.988 | P. vulgatus RND KO 1 | P. vulgatus WT 1.01 | [3] 0.985 | [4] 0.96

CC1(C)OC(=O)NC1=O [Dimethadione]
inactive: [1] 0.972 | Shigella flexneri 0.995 | Vibrio cholerae 1.01 | [2] 0.998 | P. vulgatus RND KO 1.02 | P. vulgatus WT 1 | [3] 0.99 | [4] 0.997

Reference: the supplement of paper PMC12350171
